Screening results: PubChem, National Center for Advancing Translational Sciences (NCATS)
KB-3-1 tox – qHTS assay for MDR1-selective chemotherapeutics: Primary screen using the parental adenocarcinoma cell KB-3-1. hit rate 1.4% among 400,000. Potency, µM (titrated, usually from 46.1 µM), usual class: cytotoxic. KB-3-1 viability, CellTiter-Glo ATP luminescence, 72 h; also: nearly all actives have a fitted effect of over 60% in size
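KB-3-1 parental drug-naive adenocarcinoma cells in DMEM/10% FBS, incubated 72 h at 37 C with pin-transferred compounds across a concentration series. Viability by CellTiter-Glo luminescence; concentration-response curves fitted after normalization.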
SW480 rereplic – A quantitative high throughput screen for small molecules that induce DNA re-replication in SW480 colon adenocarcinoma cells; SW480 DNA re-replication, Hoechst DNA content imaging, 48 h; Potency, µM (series often up to 46.1 µM), actives largely listed as activators; hit rate 1.8% among 340,000; AID 624297, 2012; also: nearly all actives have a fitted effect of over 55% in size
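DNA re-replication was detected as more nuclei of elevated Hoechst intensity after 48 hr exposure to compound (23 nL pinned per well of 250 cells).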
KB-V1 MDR tox – qHTS assay for MDR1-selective chemotherapeutics: Primary screen using the drug-selected MDR subline cells KB-V1; KB-V1 MDR cells viability, CellTiter-Glo, 72 h; Potency, µM (titrated, usually from 46.1 µM), hits mostly cytotoxic; AID 1347076, 2019; hit rate 3.4% among 400,000; also: nearly all actives have a fitted effect of over 60% in size
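Following 72 h at 37 degrees C with compound, KB-V1 cell viability was read by CellTiter-Glo luminescence, medium being phenol-red-free DMEM plus 10% FBS; concentration-response parameters came from normalized, curve-fitted qHTS data.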
ELG1 DNA repair – qHTS screen for small molecules that inhibit ELG1-dependent DNA repair in human embryonic kidney (HEK293T) cells expressing luciferase-tagged ELG1; hit rate 2.3% among 330,000; Potency, µM (titrated, usually from 46.1 µM), usual class: inhibitors; HEK293T ELG1-luciferase reporter, luminescence, 16 h; DNA damage induced by 5-fluorouridine; also: nearly all actives have a fitted effect of over 55% in size
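HEK293T cells expressing luciferase-tagged ELG1 (2,000/well) received 5-Fluorouridine plus compound or DMSO for 16 hr at 37 °C. Luciferase was read by ONE-Glo luminescence after 30 min at room temperature.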
MCF10A rereplic – A quantitative high throughput screen for small molecules that induce DNA re-replication in MCF 10a normal breast cells. MCF 10A DNA re-replication, Hoechst nuclear intensity, 48 h. Potency, µM (top dose mostly 46.1 µM), usual class: activators. hit rate 2.9% among 350,000. AID 624296, 2012; also: nearly all actives have a fitted effect of over 50% in size
A number is an active result; 0 = inactive; ? = inconclusive; - = not tested or not shown; [ ] = another dose, or the depositor's remark. The list is not random: actives were taken first. Their share in the collection is about 8.2%. Calls follow the shape of the dose curve; as a rule, active = well fitted curve in the direction sought with a large enough effect; inconclusive = small, poorly fitted or top-dose-only effect, or another doubt; inactive = no such curve, though single readings can be large; an effect the other way counts as inactive or inconclusive.

SMILES	KB-3-1 tox	SW480 rereplic	KB-V1 MDR tox	ELG1 DNA repair	MCF10A rereplic
Cc1ccc(C)c(OCCC(=O)N(C)CC(=O)Nc2c(C)cccc2C)c1	0	0	0	0	0
COc1cc2nc(CC(C)C)n(NC(=O)c3ccccc3Br)c(=O)c2cc1OC	0	0	0	0	6.5µM
COc1cc(OC)nc(Oc2cc(/C=N/O)ccc2OC)n1	?	12µM	?	0	?
COc1ccc(OCC(O)CNC2CCCC2)cc1 (centres undefined)	0	0	0	0	0
COc1ccc2c(c1)c1c(c(=O)n(Cc3ccccc3)c(=O)n1CC(=O)NCc1ccc(C)cc1)n2C	0	-	0	-	-
CCN(C(=O)CSc1nc2scc(-c3ccccc3)c2c(=O)n1N)C1CCS(=O)(=O)C1 (centres undefined)	0	?	?	-	0
CCOc1ccc(NC(=S)NC23CC4CC(CC(C4)C2)C3)cc1	0	0	0	0	0
CC(C)(C)NC(=O)C(c1ccc(-c2ccccc2)cc1)N(C[C@H]1CC[C@@H]([C@@H]2CC[C@H](CO)O2)O1)C(=O)c1ccc2ccccc2c1 (some centres undefined)	0	0	0	?	?
CCc1cc(=O)oc2cc3oc(C)c(C)c3cc12	0	0	?	?	0
Cc1oc(-c2ccc3c(c2)OCCO3)cc1C(=O)O	?	0	15µM	1.6µM	0
COc1ccccc1N1CN(S(=O)(=O)c2ccc(C)cc2)c2nc3ccccc3nc21	0	0	0	0	0
COC(=O)c1[nH]c2cc(C)ccc2c1NC(=O)CN1CCc2cc(OC)c(OC)cc2C1	?	0[9.22 µM]	0	14.6µM	0
Cc1cccc(-n2ncc3c(N4CCCc5ccccc54)ncnc32)c1	?	20.6µM	8.2µM	?	11.6µM
CNC(=O)c1cc(Oc2ccc(NC(=O)Nc3ccc(Cl)c(C(F)(F)F)c3)cc2)ccn1	?	?	?	?	16.4µM
CC(=O)C1(O)C(C)CC2C3CC=C4CC(O)CCC4(C)C3CCC21C (centres undefined)	0	0	0	-	0
COc1ccc(CCNc2oc(COc3ccccc3F)nc2C#N)cc1OC	0	0	0	23µM	0[9.22 µM]
CCn1cc(C(=O)NC(C)C23CC4CC(CC(C4)C2)C3)cn1 (centres undefined)	0	0	?	0	0
CCOC(=O)c1cc(S(=O)(=O)N2CCN(c3ccc(C(C)=O)cc3)CC2)[nH]n1	0	-	?	-	-
COc1cc(NC(=O)CCc2c(C)noc2C)c(C(=O)O)cc1OC	0	-	0	-	-
CC1=Nc2cc(C(=O)NCc3ccco3)ccc2Sc2ccc(C)cc21	?	1.3µM	0.581µM	?	1.03µM
COC(=O)CC(=O)CSc1nc2c(cc1C#N)CCC2	0	?	?	?	1.6µM
O=C(CNc1ccccc1F)Nc1cc(S(=O)(=O)N2CCCCC2)ccc1Cl	0	0	0	0	0
CCCCOc1ccc(-c2nnn(CC(=O)NCc3ccco3)n2)cc1	?	0	4.1µM	?	0
COc1ccc(OC)c(/C=C/C(=O)N2C(=O)c3cccc(N)c3C2=O)c1	?	?	?	?	18µM
C[C@H](CO)N1C[C@H](C)[C@@H](CN(C)S(=O)(=O)c2cccs2)Oc2ccc(NC(=O)Nc3ccccc3)cc2C1=O	0	0	0	23.1µM	?
Cc1cccc(-c2ncc(CN3CCN(C4CCCC4)C(CCO)C3)cn2)c1 (centres undefined)	0	?	?	0	0
CCn1c2ccccc2c2cc(NC(=O)C(C)C)ccc21	0	0	?	?	0
CC(=O)Nc1ccc(NC(=O)CCS(=O)(=O)c2ccc3c(c2)CC(=O)N3C)cc1	0	-	?	-	-
Cc1ccc(NC(=O)CS(=O)CC(=O)NCCCc2ccccc2)cc1Cl (centres undefined)	0	7.3µM	0	0	?
COc1ccc2nc(NCCCNC(=O)c3cc(OC)c(OC)c(OC)c3)c(C#N)cc2c1	0	?	?	15.8µM	0
